Most compounds without a hit are left out; they make up all but 28% or so of the library.
CYP2C9 inhib: blocks human cytochrome P450 2C9; P11712; CYP2C9 Supersomes, luciferin-H conversion, luminescence; AID 777; inhibition, % at 5 µM; actives 20% (n = 96,000);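 active = blocking of liver enzyme CYP2C9 beyond about 50% at 5 µM, limit read from the data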
Target sequence (P11712 whole entry, looked up): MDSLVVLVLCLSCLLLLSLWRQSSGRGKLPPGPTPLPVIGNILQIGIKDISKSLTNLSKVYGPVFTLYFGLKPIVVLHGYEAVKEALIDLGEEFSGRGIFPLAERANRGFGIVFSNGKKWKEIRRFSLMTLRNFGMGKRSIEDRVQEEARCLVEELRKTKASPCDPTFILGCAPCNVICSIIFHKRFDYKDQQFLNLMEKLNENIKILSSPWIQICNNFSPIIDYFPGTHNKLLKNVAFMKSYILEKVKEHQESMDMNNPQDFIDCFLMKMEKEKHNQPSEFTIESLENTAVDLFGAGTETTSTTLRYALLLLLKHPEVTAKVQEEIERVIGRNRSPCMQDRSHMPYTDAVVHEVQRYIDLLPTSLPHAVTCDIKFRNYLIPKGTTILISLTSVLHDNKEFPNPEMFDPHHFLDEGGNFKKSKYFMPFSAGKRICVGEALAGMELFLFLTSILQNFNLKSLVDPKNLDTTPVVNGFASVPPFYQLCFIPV
CYP2C19 act: activators of human cytochrome P450 2C19. activation factor at 5 µM. 96,000 tested, under 10 active. AID 1025. P33261. recombinant CYP2C19, luciferin-H EGE luminescence; hits give high values; 0 = fully inhibited enzyme, 1 = untreated enzyme;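 active = activation factor of at least 2 at 5 µM in the primary screen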
CYP2C9 activ: activators of human CYP2C9. activation factor at 5 µM. recombinant CYP2C9, luciferin-H conversion, luminescence; hits give high values; factor 1 = untreated enzyme, 0 = blocked. P11712. actives 1.4% (n = 96,000);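 active = activation factor of 2 or more for CYP2C9 at a 5 µM dose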
CD11b adhes inh: blocks human CD11b/CD18 adhesion to fibrinogen; P05107+P11215; K562 CD11b/CD18 adhesion to fibrinogen, ATPlite luminescence; Mn2+ added to activate the integrin; inhibition, % at 10 µM; actives 0.54% (n = 93,000); AID 1497;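 active = primary inhibition of 50% or more at 10 µM, then 40% or more on retest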
CD11b adhes enh: enhancers of human CD11b/CD18 binding to fibrinogen | P05107+P11215 | K562 CD11b/CD18 adhesion to fibrinogen, ATPlite luminescence | activation, % at 10 µM | actives 0.07% (n = 93,000);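 active = 10 µM primary screen giving 50% or more activity, confirmed by 40% or more on retest at that dose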
CYP2C19 inhib: human CYP2C19 inhibition. P33261. CYP2C19 Supersomes, luciferin-H EGE luminescence, 30 min. inhibition, % at 5 µM. actives 21% (n = 96,000). AID 778;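 active = CYP2C19 inhibition above a set limit at 5 µM in the primary screen, cut at about 50% in these data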
Hits are given with their value; n = inactive; x = no result given.

SMILES	CYP2C9 inhib	CYP2C19 act	CYP2C9 activ	CD11b adhes inh	CD11b adhes enh	CYP2C19 inhib
CC(C)Oc1ccccc1C1CC(=O)Nc2cc3c(cc21)OCO3 (centres undefined)	76	n	n	n	n	99
CC1CCCCN1S(=O)(=O)c1ccc(C(=O)Nc2nnc(-c3ccccc3Cl)o2)cc1 (centres undefined)	n	n	n	n	n	n
O=C(c1ccc2c(c1)OCO2)N1CCN(c2ccc(F)cc2)CC1	n	n	n	n	n	84
O=C(c1cc2ccccc2oc1=O)N1CCN(C(=O)C2CCCO2)CC1 (centres undefined)	n	n	n	n	n	n
Cc1cccc(CN2C(=O)N/C(=C/c3cc(C)n(-c4cc(C)ccn4)c3C)C2=O)c1	61.2	n	n	n	n	n
COc1ccc(CN(C)C2c3ccccc3-c3ccccc32)cc1	x	x	x	n	n	x
COc1ccc(CCn2c(SCC(=O)Nc3cc(C)on3)nc3ccccc3c2=O)cc1OC	51	n	n	n	n	64
CCCN(CCC)C1=N/C(=C\c2ccco2)C(=O)N1c1ccccc1	71	n	n	n	n	64
Cc1nn(-c2nc(-c3ccco3)cc(C(F)(F)F)n2)c(C)c1Br	51.8	n	n	n	n	n
Cc1cc(NC(=O)CSc2nnc3c4c(C)c(C)sc4ncn23)no1	56	n	n	n	n	n
Cc1ccc(NC(=O)Cn2c(/C=C/c3ccccc3)nc3ccccc32)cc1C	100	n	n	n	n	85
CCOC(=O)/C=C1\SCC(=O)N1CC(=O)NCc1cccc(Cl)c1	x	x	x	n	n	x
O=S1(=O)CC(O)C(Nc2ccccc2Cl)C1 (centres undefined)	n	n	n	n	n	n
COc1ccc2sc(NC(=O)c3ccco3)nc2c1	n	n	n	n	n	n
Cc1ccc(C(=O)c2c(NC(=O)c3ccccc3C)sc(C)c2C)cc1	78.1	n	n	n	n	n
CCN(CC)CCCNC(=O)Cc1c(C(=O)O)n(C)c2ccccc12	n	n	n	n	n	n
Cc1ccc(N2CCN(C(=S)c3ccc(N(C)C)cc3)CC2)cc1	76.9	n	n	n	n	82.9
CC(=O)c1cccc(NC(=O)CN2C(=O)C3C4C=CC(C4)C3C2=O)c1 (centres undefined)	72.1	n	n	n	n	95.4
Cc1cccc(NC(=O)c2cc(S(=O)(=O)c3ccccc3)ccc2Cl)c1	94	n	n	n	n	80
CC(Sc1nc2ccccc2s1)C(=O)Nc1nnc(C(C)C)s1 (centres undefined)	66	n	n	n	n	n
O=C1CN(C(=O)COC(=O)C23CC4CC(CC(O)(C4)C2)C3)c2ccccc2N1	n	n	n	n	n	n
O=C(COC(=O)c1cnccn1)c1ccc2c(c1)CCCC2	n	n	n	n	n	n
COc1ccc(C(=O)NCc2ccccc2OC)c(OC)c1	n	n	2.6	n	n	56
CCOC(=O)c1sc(-c2ccc(F)cc2)cc1N	83	n	n	n	n	90
Clc1ccccc1C(c1nnnn1Cc1ccco1)N1CCN(Cc2ccco2)CC1 (centres undefined)	n	n	n	n	n	96
SMILES	CYP2C9 inhib	CYP2C19 act	CYP2C9 activ	CD11b adhes inh	CD11b adhes enh	CYP2C19 inhib
CC(=O)c1c(C)nc2nonc2c1N	n	n	n	n	n	n
O=C(Cn1nnc(-c2ccc(Cl)cc2)n1)NCCC1=CCCCC1	n	n	n	n	n	52
COC(=O)C(C)Sc1nc2c(cnn2-c2ccc(C)cc2)c(=O)[nH]1 (centres undefined)	n	n	n	x	x	n
COc1cc2c(cc1NC(=O)CSc1nnc(Cc3cccs3)n1Cc1ccco1)oc1ccccc12	84.1	n	n	n	n	58.5
COC(=O)C1CCN(C(=O)c2ccccc2Oc2ccccc2)CC1	55.2	n	n	n	n	78.7
COc1nc(N2CCCCCC2)nc(N2CCCCCC2)n1	51	n	n	n	n	n
O=S(=O)(Nc1ccccc1)c1ccc(F)cc1	72	n	n	n	n	92
O=C(CSc1nnc(-c2ccccc2)o1)NC1CCS(=O)(=O)C1 (centres undefined)	x	x	x	n	n	x
c1ccc(Cn2nnnc2C(c2cccnc2)N2CCN(c3ccccc3)CC2)cc1 (centres undefined)	n	n	n	n	n	n
CCOC(=O)C(C)c1ccc2cc(OC)ccc2c1 (centres undefined)	n	n	n	x	x	52
COC(=O)CCN(C1CCCCC1)S(=O)(=O)c1ccc(S(=O)(=O)NC2CCCCC2)cc1	100	n	n	n	n	97
Cc1ccc(-n2nnnc2SCc2nnc(-c3ccccc3Br)o2)c(C)c1	56	n	n	n	n	66
CCc1cc(C(=O)COc2ccccc2F)c(O)cc1O	60	n	n	84	n	96
CN1c2ccsc2C(O)=C(C(=S)Nc2ccc(F)c(Cl)c2)S1(=O)=O	84	n	n	n	n	n
CN(CCOc1ccc(-c2ccn(S(=O)(=O)c3c(Cl)cccc3Cl)n2)cc1)c1ccccn1	n	n	n	n	n	n
Cc1onc(-c2c(F)cccc2Cl)c1C(=O)Nc1sc2c(c1C(N)=O)CCC2	74	n	n	n	n	n
O=c1c2c3n(c(=O)nc2[nH]n1-c1ccccc1)CCCCC3	n	n	n	n	n	n
O=C(CCc1ccccc1)Nc1c(F)c(F)c(F)c(F)c1F	n	n	n	n	n	n
COc1cc(S(=O)(=O)NCc2ccccc2)ccc1F	n	n	2.2	n	n	98.2
COc1ccc(C2CC(c3ccc(OC)cc3)n3nc(N)nc3N2)cc1 (centres undefined)	n	n	n	n	n	n
CCNc1nc(NCC)nc(C(=O)OCCO)n1	n	n	n	n	n	n
CCC(=O)Nc1ccc(S(=O)(=O)N2CCOCC2)cc1	n	n	n	n	n	n
CCOC(=O)c1cnc2c(C#N)c(C)nn2c1-c1ccccc1	n	n	n	n	n	95
O=S(=O)(Nc1ccccc1Cl)c1ccc(F)cc1	51	n	n	n	n	89
CC1CCN(c2ccc([N+](=O)[O-])cc2C(=O)O)CC1	x	x	x	n	n	x
SMILES	CYP2C9 inhib	CYP2C19 act	CYP2C9 activ	CD11b adhes inh	CD11b adhes enh	CYP2C19 inhib
COC(=O)c1ccccc1S(=O)(=O)N(CCCO)Cc1cc2c(C)ccc(C)c2[nH]c1=O	84.3	n	n	n	n	53.7
CC(O)c1cc2c(cc1NC(=O)c1cnn3c1NC(c1ccco1)CC3C(F)(F)F)OCO2 (centres undefined)	n	n	n	n	n	n
O=C(Nc1ncccc1O)c1cccc(S(=O)(=O)N2CCc3ccccc32)c1	75	n	n	n	n	72
Cc1cc(Cl)c(S(=O)(=O)N2CCCCCC2)cc1OCC(N)=O	n	n	n	n	n	n
Fc1ccc(C(c2nnnn2Cc2cccs2)N2CCN(C3CCCCC3)CC2)cc1 (centres undefined)	n	n	n	n	n	86
CC(C)NC(=O)c1cc2c(-c3ccc(Cl)cc3)nn(C)c2s1	n	n	n	n	n	n
CCCCn1c(SCC(=O)Nc2cccc(OC)c2)nc2ccc(N3CCOCC3)cc2c1=O	96	n	n	n	n	83
O=C(OCC(=O)N1CCc2ccccc21)c1cccnc1	n	n	n	n	n	77
CCOC(=O)/C(C(N)=NCCCO)=C(/O)c1ccccc1	n	n	n	x	x	n
COc1ccc(C(C(=O)NC(C)(C)C)N(CC2CCCO2)C(=O)CCC(=O)Nc2cc(C)on2)cc1 (centres undefined)	84	n	n	n	n	51
